# Only some compounds are listed: those with a hit (about 2.8% of all), similar ones and a draw of the others.
# Glyco luc inh: blocks N-linked glycosylation in D54 reporter cells. reporter increase, % at 12.5 µM. AID 588692. D54 ERlucT glycosylation luciferase reporter, 24 h; percent of 100 nM tunicamycin response. 0.23% of 360,000 active;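 active = mean luciferase reporter signal, scaled so untreated is 0 and the glycosylation-blocking control 100, at or above a set limit in every replicate; inconclusive = mean reaches the limit but not every replicate does; inactive = mean below the limit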;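 note: luciferase carries N-glycosylation sites so blocking glycosylation raises the light; 0% = median of neutral control wells and 100% = median of 100 nM tunicamycin wells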
# HIV Env fusion: HIV envelope-mediated fusion inhibition. 1.1% of 360,000 active. inhibition, % at 12.3 µM. AID 651610. HeLa-JRFL Env/CEM21 cell fusion, luciferase;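 active = mean replicate inhibition score of at least 50 and every replicate individually at or above 50; inconclusive = only one of the two criteria met; inactive = mean below 50 and not all replicates reaching 50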;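 note: 0% = plate neutral controls and 100% = maraviroc near 300 nM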
# PAX8 inh HTS: PAX8 transcriptional activity inhibition. 1.2% of 360,000 active. RMG-I TPO-luciferase reporter, SteadyGlo, 24 h. inhibition, % at 12.6 µM;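 active = mean replicate inhibition at least 60% with every replicate also reaching 60%; inconclusive = only one of the two criteria is met; inactive = mean below 60% and not all replicates reaching 60%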;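 note: luciferase light reporting Pax8 driven TPO promoter activity; plate controls were median of neutral control wells for no effect and mitoxantrone controls for full effect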
# NSD2 HMT inh: blocks human histone methyltransferase NSD2. inhibition, % at 12.5 µM. AID 743445. O96028. NSD2 peptide methylation, AlphaScreen, 120 min. 0.54% of 310,000 active; in the data active = inhibition above about 50%
# Target sequence (O96028 whole entry, looked up): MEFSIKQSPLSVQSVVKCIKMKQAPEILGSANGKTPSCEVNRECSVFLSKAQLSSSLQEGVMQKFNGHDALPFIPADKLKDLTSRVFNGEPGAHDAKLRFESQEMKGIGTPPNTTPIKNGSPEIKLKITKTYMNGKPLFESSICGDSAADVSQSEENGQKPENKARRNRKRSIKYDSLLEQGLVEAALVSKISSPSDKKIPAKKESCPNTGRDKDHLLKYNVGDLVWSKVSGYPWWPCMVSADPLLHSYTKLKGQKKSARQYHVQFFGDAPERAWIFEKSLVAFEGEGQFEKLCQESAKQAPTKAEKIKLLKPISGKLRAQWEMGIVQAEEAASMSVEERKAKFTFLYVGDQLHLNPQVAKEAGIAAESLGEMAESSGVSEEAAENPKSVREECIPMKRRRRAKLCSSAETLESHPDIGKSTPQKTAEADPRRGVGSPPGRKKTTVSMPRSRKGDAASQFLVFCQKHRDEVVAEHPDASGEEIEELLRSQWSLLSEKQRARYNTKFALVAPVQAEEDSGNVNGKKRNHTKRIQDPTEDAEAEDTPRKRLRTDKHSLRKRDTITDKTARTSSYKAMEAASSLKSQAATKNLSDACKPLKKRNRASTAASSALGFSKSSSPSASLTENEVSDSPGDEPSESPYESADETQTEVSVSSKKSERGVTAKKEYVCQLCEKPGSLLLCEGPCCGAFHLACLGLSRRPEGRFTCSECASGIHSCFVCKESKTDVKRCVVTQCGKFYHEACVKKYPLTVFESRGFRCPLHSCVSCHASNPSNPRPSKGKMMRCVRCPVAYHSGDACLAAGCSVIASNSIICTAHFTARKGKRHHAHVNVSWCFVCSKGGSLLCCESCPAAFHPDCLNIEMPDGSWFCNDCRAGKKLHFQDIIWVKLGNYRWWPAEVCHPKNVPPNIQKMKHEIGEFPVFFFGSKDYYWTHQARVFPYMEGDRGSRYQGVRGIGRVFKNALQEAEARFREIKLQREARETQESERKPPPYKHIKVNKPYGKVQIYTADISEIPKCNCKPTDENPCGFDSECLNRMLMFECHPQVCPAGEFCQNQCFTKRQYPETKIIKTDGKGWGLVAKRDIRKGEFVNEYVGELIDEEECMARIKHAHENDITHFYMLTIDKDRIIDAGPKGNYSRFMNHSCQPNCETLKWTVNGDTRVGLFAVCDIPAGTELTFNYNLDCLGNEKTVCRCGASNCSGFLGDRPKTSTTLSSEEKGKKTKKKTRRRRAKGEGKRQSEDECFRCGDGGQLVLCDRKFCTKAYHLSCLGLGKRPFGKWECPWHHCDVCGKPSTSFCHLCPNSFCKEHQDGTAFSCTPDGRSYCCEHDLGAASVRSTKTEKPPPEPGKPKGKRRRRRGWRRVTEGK
# Shn3 3UTR inh: Schnurri-3 reporter inhibition in Clone20 osteoblasts; Clone20 osteoblast Shn3 3'UTR firefly luciferase, 24 h; inhibition, % at 12.5 µM; 0.52% of 360,000 active; AID 588674;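 active = mean inhibition of at least 75% with every replicate also reaching 75%; inconclusive = mean inhibition at least 75% but some replicate below; inactive = mean inhibition below 75%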;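 note: 0% = median of neutral control wells and 100% = pilot-screen positive control compound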
# EBV LMP1 NFkB: inhibitors of Epstein-Barr LMP1-induced NF-kappaB reporter. LMP1-induced NF-kappaB luciferase reporter cells, luminescence. inhibition, % at 12.5 µM. 0.69% of 350,000 active; in the data active = inhibition above about 41%; inconclusive = no clear call, values can overlap the other calls;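 note: 0% = neutral control wells and 100% = reference inhibitor control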
# * = called active by the depositor; u = inconclusive; x = no result given; ! = not active in a repeat; [ ] = another dose, or the depositor's remark.
SMILES,Glyco luc inh,HIV Env fusion,PAX8 inh HTS,NSD2 HMT inh,Shn3 3UTR inh,EBV LMP1 NFkB
Cc1cc(N)n2nc(C)c(-c3ccc(Cl)cc3)c2n1,7,30,14,-3,7,-9
O=C(Nc1ccc2nc3n(c(=O)c2c1)CCCC3)c1cc([N+](=O)[O-])ccc1F,-18,x,x,0,91*,2
O=C(CSc1n[nH]c(-c2ccncc2)n1)Nc1ccc(Cl)cc1,1,2,0,-2,6,-4
O=C(COc1ccc(/C=N/NC(=O)c2cc3ccccc3o2)cc1Br)Nc1ccccc1,62*,x,x,x,37,6
Nc1ncnc2c(C3OC(CO)C(O)C3O)scc12 (stereo not drawn),-9,109*,114*,x,97*,71*
C[C@H]1CN([C@@H](C)CO)S(=O)(=O)c2ccc(C#CCC3CCCC3)cc2O[C@H]1CN(C)C(=O)CN(C)C,x,24[16.7 µM],64*,x,x,x
CCc1cc(C(=O)N/N=C/c2ccc(O)cc2O)c2ccccc2n1,-8,32,67*,0,93*,11
NC(Cc1ccccc1)c1csc(NC(=O)Nc2ccccc2Oc2ccccc2)n1 (stereo not drawn),-5,60*,-9,-1,u,x
CCN(CC(=O)Nc1cc(Cl)ccc1C)C(=O)c1ccc(=O)n(Cc2ccccc2)n1,-5,110*,31,-1,-9,-32
O=C1OCC2=C1C(c1ccc3c(c1)OCO3)c1cc3c(cc1O2)OCO3 (stereo not drawn),18,34,-2,-1,-7,59*
COc1ccccc1NC(=O)N[C@H]1CC[C@H](CCNC(=O)c2ccc3c(c2)OCO3)O[C@H]1CO,x,0[16.7 µM],7,x,x,x
CN1C(=O)c2cc(NS(=O)(=O)c3ccccc3F)ccc2OC[C@@H]2O[C@H](CC(=O)NC3Cc4ccccc4C3)CC[C@@H]21,x,63*[16.7 µM],23,x,x,x
O=C(Nc1cccc(F)c1)C1CCN(C(=O)N2CCOc3ccccc32)CC1,1,-14,-13,x,-21,84*
COCC(=O)N1C[C@@H](C)[C@@H](OC)CN(C)C(=O)c2ccc(NS(C)(=O)=O)cc2OC[C@@H]1C,x,-24[16.7 µM],-12,x,x,x
O=C(CN(Cc1cccs1)C(=O)CNS(=O)(=O)c1ccccc1)NCc1ccco1,-1,x,x,x,-7,90*
C[C@H]1CCCCO[C@H](CN(C)Cc2ccc(C(F)(F)F)cc2)[C@@H](C)CN([C@@H](C)CO)C(=O)c2cc(NS(=O)(=O)c3ccc(F)cc3)ccc2O1,x,68*[16.7 µM],89*,x,x,x
O=C(NNC(=O)c1ccc2ccccc2c1)c1cccc(F)c1,2,x,-46,-2,-35,7
Cc1ccccc1S(=O)(=O)N1C[C@@H](O)COC[C@@H]2O[C@H](CC(=O)N3CCN(C)CC3)CC[C@H]21,x,9[16.7 µM],-15,x,x,x
COc1cccc(-c2ccc3c(c2)[C@H]2[C@H](CCN2C(=O)NC2CCCC2)[C@H](CO)N3C)c1,x,x,-15,x,x,x
COc1ccc(COc2cc(-c3cccc(OC)c3)nc3ccc(NC(=O)c4ccc(C)cc4)cc23)cc1,-2,3,80*,x,21,-3
O=C1O[C@@H](c2ccccc2)[C@@H](c2ccccc2)N2[C@@H](c3ccccc3OCCO)[C@]3(C(=O)Nc4ccc(C#CCCO)cc43)[C@@H](C(=O)O)[C@H]12,x,-49[16.7 µM],-5,x,x,x
CCOC(=O)c1c(-c2ccccc2)csc1/N=C/C1C(=O)CC(C)(C)CC1=O,x,x,x,-4,x,x
CCn1nc2cc(C(=O)NCc3cc(C(F)(F)F)cc(C(F)(F)F)c3)ccc2c1OC,1,-15,-7,x,-27,-6
Cc1ccc(S(=O)(=O)N(C)C[C@@H]2Oc3ccc(NS(=O)(=O)c4ccc(Cl)cc4)cc3C(=O)N([C@@H](C)CO)C[C@H]2C)cc1,x,64*[16.7 µM],x,x,x,x
COc1cccc(CNC(=O)C[C@H]2C=C[C@@H](NC(C)=O)[C@H](CO)O2)c1,x,-10[16.7 µM],0,x,x,x
SMILES,Glyco luc inh,HIV Env fusion,PAX8 inh HTS,NSD2 HMT inh,Shn3 3UTR inh,EBV LMP1 NFkB
COc1cccc(S(=O)(=O)Nc2ccc3c(c2)[C@H]2C[C@H](CC(=O)NCCc4ccccc4)O[C@H](CO)[C@H]2O3)c1,x,24[16.7 µM],14,x,x,x
CCC1CCCCN1C(=O)CCCOc1ccccc1 (stereo not drawn),-8,x,x,-2,-8,-23
COc1cc2oc(=O)cc(-c3cccc(-c4cccc(C)c4)c3)c2c(OC)c1OC,-2,57*,15,x,-8,-7
CCCNC(=O)N1CCC2(CC1)CN(C(=O)NC(C)C)[C@H](CO)c1c2c2ccc(OC)cc2n1C,x,x,8,x,x,x
Cc1c(Cc2ccccc2)c(=O)oc2cc(O)ccc12,2,-32,-2,-6,19,-7
CCC(=O)N1c2ccc(S(=O)(=O)CCC(=O)N3CCn4c3nc3ccccc34)cc2CC1C (stereo not drawn),-7,16,106*,-3,12,13
O=C(C[C@@H]1CC[C@@H](NC(=O)C2CCC2)[C@H](CO)O1)NC1CCCCC1,x,-13[16.7 µM],x,x,x,x
Nc1c(S(=O)(=O)c2ccccc2)cnc2c(-c3ccc(F)cc3)cnn12,-4,68*,x,0,-5,0
N#Cc1c(N)nc(SCc2ccccn2)c(C#N)c1-c1cccs1,-7,56*,x,-5,8,8
O=C(/C=C/c1ccc(OCc2ccccc2)c(OCc2ccccc2)c1)c1cccnc1,23,10,5,-3,89*,-10
Cc1cccc(S(=O)(=O)N2CC[C@@H]3[C@H](CO)Nc4ccc(C5=CCCCC5)cc4[C@@H]32)c1,x,x,83*,x,x,x
C[C@H](CO)N1C[C@H](C)[C@@H](CN(C)S(=O)(=O)c2cccs2)Oc2ncc(C#CCC3CCCC3)cc2C1=O,x,16[16.7 µM],13,x,x,x
C[C@@H]1CCCCO[C@@H](CN(C)S(=O)(=O)c2cccs2)[C@@H](C)CN([C@H](C)CO)C(=O)c2cc(NC(=O)Nc3ccc(C(F)(F)F)cc3)ccc2O1,x,10[16.7 µM],14,x,x,x
CN1C[C@H]2[C@@H](c3ccccc31)[C@H](CO)N2Cc1ccccc1Cl,x,x,15,x,x,x
Cn1nnnc1Sc1ncnc2scc(-c3ccccc3C(F)(F)F)c12,0,2,49,x,-10,4
COc1ccc([Si](C)(C)[C@@H]2[C@@H](CCO)O[C@]3(C(=O)N(Cc4cccc(N5CCOC5=O)c4)c4ccccc43)[C@H]2C)cc1,x,u,102*,x,x,x
CSc1cccc(N2CC(C(=O)Nc3cccc(S(=O)(=O)N4CCCC4)c3)CC2=O)c1 (stereo not drawn),-4,116*,0,0,34,12
CCC[C@@H]1C[C@@]1(CCC)[C@@H](NP(=O)(c1ccccc1)c1ccccc1)c1ccc(C(=O)OC)cc1,x,96*,6,x,x,x
O=C(CN1CCOCC1)N[C@H]1CC[C@H](CCNS(=O)(=O)c2ccccc2F)O[C@@H]1CO,x,-15[16.7 µM],-6,x,x,x
CCc1cc2c(NCc3ccco3)ncnc2s1,-3,80*,x,12,61,-1
O=C(C[C@H]1C[C@H]2c3cc(NS(=O)(=O)c4ccc(F)cc4)ccc3O[C@H]2[C@H](CO)O1)NCc1ccc(Oc2ccccc2)cc1,x,-77[16.7 µM],99*,x,x,x
C[C@@H]1CN([C@H](C)CO)S(=O)(=O)c2ccc(-c3ccncc3)cc2O[C@@H]1CN(C)C(=O)c1cccc(F)c1,x,-5[16.7 µM],36,x,x,x

# Compound activity: PubChem, Broad Institute
